The panel holds about 83,000 compounds, 20% with a hit somewhere; the sample as a whole holds those more often.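 Single-concentration screen, 48 h exposure, 96-well plates. Endpoint: percent growth. Below 10 = active.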 Values without a mark were called inactive. Active and inactive are the calls of the source.
Assays:
Assay in all cases: NCI-60 one-dose screen, 48 h (100 = growth as untreated, 0 = no growth, -100 = all killed)
DU-145 prostate = settings: 10 µM unless noted
K-562 leukemia = settings: 10 µM unless noted
MALME-3M melanoma = settings: 10 µM unless noted
RXF 393 renal = settings: 10 µM unless noted
SF-295 CNS = settings: 10 µM unless noted
UACC-257 melanoma = settings: 10 µM unless noted
SNB-19 CNS = settings: 10 µM unless noted
SK-MEL-5 melanoma = settings: 10 µM unless noted
LOX IMVI melanoma = settings: 10 µM unless noted
ACHN renal = settings: 10 µM unless noted
HL-60(TB) leukemia = settings: 10 µM unless noted
CCRF-CEM leukemia = settings: 10 µM unless noted
MOLT-4 leukemia = settings: 10 µM
OVCAR-8 ovarian = settings: 10 µM unless noted
IGROV1 ovarian = settings: 10 µM
OVCAR-3 ovarian = settings: 10 µM unless noted
NCI/ADR-RES ovarian = settings: 10 µM unless noted
T-47D breast = settings: 10 µM unless noted
HCC-2998 colon = settings: 10 µM unless noted
SK-MEL-2 melanoma = settings: 10 µM unless noted

SMILES | growth (DU-145 prostate) | growth (K-562 leukemia) | growth (MALME-3M melanoma) | growth (RXF 393 renal) | growth (SF-295 CNS) | growth (UACC-257 melanoma) | growth (SNB-19 CNS) | growth (SK-MEL-5 melanoma) | growth (LOX IMVI melanoma) | growth (ACHN renal) | growth (HL-60(TB) leukemia) | growth (CCRF-CEM leukemia) | growth (MOLT-4 leukemia) | growth (OVCAR-8 ovarian) | growth (IGROV1 ovarian) | growth (OVCAR-3 ovarian) | growth (NCI/ADR-RES ovarian) | growth (T-47D breast) | growth (HCC-2998 colon) | growth (SK-MEL-2 melanoma)
O=C(c1cccs1)C1NO[N+]([O-])=C1c1cccs1 (stereo not drawn) | 120% | 37.4% | -55.3% (active) | -25.1% (active) | 107% | 46.2% | 103% | 112% | -100% (active) | 22.8% | 9.45% (active) | -40.3% (active) | 38.5% | 24.5% | 7.37% (active) | -10.4% (active) | 47.5% | 26.3% | 96.5% | –
CCOC(=O)Nc1cc(Cl)c([N+](=O)[O-])c(NC(=O)OCC)n1 | 107% | 8.75% (active) | 99.3% | 99.3% | 101% | 88.8% | 98.1% | 91.8% | 61.5% | 53.6% | 38.2% | 33.1% | 79.6% | 64.6% | 55.6% | 103% | 102% | 82.1% | 103% | 74.6%
NC(Cc1ccc(O)cc1)C(=O)N/N=C/c1ccc(N(CCCl)CCCl)cc1 (stereo not drawn) | 69.2% | 41.3% | – | 95.3% | 48.5% | 93.6% | 92.5% | 88.9% | 44.4% | 75.1% | 8.82% (active) | 27.9% | 29.8% | 80.5% | 63.4% | 101% | 78.4% | 79.2% | 87.2% | 72.8%

Source: PubChem BioAssay (NCI)
